Structures are written as SMILES. Structures can show the parent of a compound that is named as a salt. Unmarked numbers belong to inactive results.

The test system of this test is NCI-H1688. The test can be described thus: inhibition of cell viability relative to untreated control (fraction); higher = stronger growth inhibition, active = 0.5 or more. To be noted: 30 µM; 24 h. The method in brief: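 Inhibition of cell viability appears as a fraction, based on viability relative to untreated cells. The assay used NCI-H1688 small cell lung cancer cells seeded in 96-well plates at 3 × 10^3 cells/well, treated one day later with a natural compound library (TargetMol) at 30 µM for 24 h at 37°C and 5% CO2. Absorbance at 450 nm with Cell Counting Kit-8 was recorded in triplicate.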
For `O=c1cc(-c2ccccc2)oc2c(O)c(O)ccc12` [7,8-Dihydroxyflavone], the “inhibition of cell viability” value was 0.694 (active). The value for `CC1CCC2(O)C(C)(C)C3CCC2(C)C1C3` (configuration not stated) [Patchouli alcohol] was 0.0152; that for `COc1ccc([C@@H]2CC(=O)c3c(O)cc(O[C@@H]4O[C@H](CO)[C@@H](O)[C@H](O)[C@H]4O[C@@H]4O[C@@H](C)[C@H](O)[C@@H](O)[C@H]4O)cc3O2)cc1O` [Neohesperidin] was 0.00547.

Turning to `N[C@H]1C(O)O[C@H](CO)[C@@H](O)[C@@H]1O` (some centres not stated) [Glucosamine hydrochloride], the “inhibition of cell viability” value was 0.0567.

As to `O=C(O)[C@H]1O[C@@H](Oc2cc3oc(-c4ccc(O)cc4)cc(=O)c3c(O)c2O)[C@H](O)[C@@H](O)[C@@H]1O` [Breviscapin], the “inhibition of cell viability” value is 0.262.

On to `NC[C@H]1O[C@H](O[C@H]2[C@H](O)[C@@H](O[C@H]3O[C@H](CO)[C@@H](O)[C@H](N)[C@H]3O)[C@H](N)C[C@@H]2N)[C@H](O)[C@@H](O)[C@@H]1O` [Kanamycin sulfate], for which the “inhibition of cell viability” value is 0.154. Next, `C[C@H]1[C@H](C)CC[C@]2(C(=O)O[C@@H]3O[C@H](CO[C@@H]4O[C@H](CO)[C@@H](O[C@@H]5O[C@H](C)[C@H](O)[C@@H](O)[C@H]5O)[C@H](O)[C@H]4O)[C@@H](O)[C@H](O)[C@H]3O)CC[C@]3(C)C(=CC[C@@H]4[C@@]5(C)C[C@@H](O)[C@H](O)[C@@](C)(CO)[C@@H]5CC[C@]43C)[C@H]12` [Asiaticoside]: 0.145. Next, `O=C(O)/C=C/c1ccc(O)cc1` [p-Coumaric acid]: 0.0191; `COc1ccc2cc1Oc1ccc(cc1)C[C@H]1c3cc(c(OC)cc3CCN1C)Oc1c(O)c(OC)cc3c1[C@H](C2)N(C)CC3` [Fangchinoline]: 0.969 (active). Next, `CC[C@]1(O)C[C@H]2CN(CCc3c([nH]c4ccccc34)[C@@](C(=O)OC)(c3cc4c(cc3OC)N(C=O)[C@H]3[C@@](O)(C(=O)OC)[C@H](OC(C)=O)[C@]5(CC)C=CCN6CC[C@]43[C@@H]65)C2)C1` [Vincristine sulfate]: 0.847 (active); `CC(C)CCC[C@@H](C)[C@H]1CC[C@H]2[C@@H]3CC=C4C[C@@H](O)CC[C@]4(C)[C@H]3CC[C@]12C` [Cholesterol]: -0.0392; `O=c1c(-c2ccc(O)cc2)coc2cc(O[C@@H]3O[C@H](CO)[C@@H](O)[C@H](O)[C@H]3O)cc(O)c12` [Genistin]: 0.279. `CCNC(=O)CC[C@H](N)C(=O)O` [L-Theanine]: the “inhibition of cell viability” value is -0.151. Next, `COc1c(O)cc2c(c1O)[C@@H]1O[C@H](CO)[C@@H](O)[C@H](O)[C@H]1OC2=O` [Bengenin]: 0.0368; `CC(C)=CCC[C@](C)(O)[C@H]1CC[C@]2(C)[C@@H]1[C@H](O)C[C@@H]1[C@@]3(C)CC[C@H](O)C(C)(C)[C@@H]3[C@@H](O)C[C@]12C` [Protopanaxatriol]: -0.051. Next, `O=c1c2ccccc2nc2n1CCc1c-2[nH]c2ccccc12` [Rutaecarpine]: -0.128; `C[C@@H]1C(=O)O[C@H]2C[C@@]34[C@H]5C[C@@H](C(C)(C)C)[C@]36[C@@H](OC(=O)[C@@H]6O)O[C@@]4(C(=O)O5)[C@]21O` [Ginkgolide A]: -0.028.

With `CCCCCCCCCCCCCCCCCCOCC(O)CO` (configuration not stated) [Batyl alcohol], the “inhibition of cell viability” value is -0.0252.

Regarding `O=C(OC[C@H]1O[C@@H](OC(=O)c2cc(O)c(O)c(OC(=O)c3cc(O)c(O)c(O)c3)c2)[C@H](OC(=O)c2cc(O)c(O)c(OC(=O)c3cc(O)c(O)c(O)c3)c2)[C@@H](OC(=O)c2cc(O)c(O)c(OC(=O)c3cc(O)c(O)c(O)c3)c2)[C@@H]1OC(=O)c1cc(O)c(O)c(OC(=O)c2cc(O)c(O)c(O)c2)c1)c1cc(O)c(O)c(OC(=O)c2cc(O)c(O)c(O)c2)c1` [Glycerite], the “inhibition of cell viability” value is 0.821 (active). On to `Cc1coc2c1C(=O)C(=O)c1c-2ccc2c(C)cccc12` [Tanshinone I], for which the “inhibition of cell viability” value was 0.929 (active). The value for `C[C@]12CC[C@@H]3c4ccc(O)cc4CC[C@H]3[C@@H]1CCC2=O` [Aquacrine] was 0.0269. As for `O=c1cc(-c2ccccc2)oc2ccccc12` [Flavone], the “inhibition of cell viability” value was 0.149. In the case of `CCCCOC(=O)c1ccc(O)cc1` [Butylparaben], the “inhibition of cell viability” value was 0.197. The value for `OC[C@@H](O)[C@@H](O)[C@H](O)[C@H](O)CO` [D-Mannitol] was -0.179. Next, `C[C@@H]1[C@H](O)[C@@H](C)/C=C/C=C/C=C/C=C/C=C/C=C/C=C/[C@H](O[C@@H]2O[C@H](C)[C@@H](O)[C@H](N)[C@@H]2O)C[C@@H]2O[C@](O)(C[C@@H](O)C[C@@H](O)[C@H](O)CC[C@@H](O)C[C@@H](O)CC(=O)O[C@H]1C)C[C@H](O)[C@H]2C(=O)O` [Amphotericin B]: 0.0269. The value for `C=C[C@@]1(C)CC(=O)[C@]2(O)[C@@]3(C)[C@@H](O)CCC(C)(C)[C@@H]3[C@H](O)[C@H](OC(C)=O)[C@@]2(C)O1` [Forskolin] was 0.166; that for `C/C=C(/C)C(=O)O[C@H]1[C@H](OC(C)=O)[C@@]2(CO)C(CC1(C)C)C1=CCC3[C@@]4(C)CCC(O[C@@H]5O[C@H](C(=O)O)[C@@H](O[C@@H]6O[C@H](CO)[C@@H](O)[C@H](O)[C@H]6O)[C@H](O)[C@H]5O[C@@H]5O[C@H](CO)[C@@H](O)[C@H](O)[C@H]5O)[C@](C)(CO)C4CC[C@@]3(C)[C@]1(C)C[C@H]2O.C/C=C(\C)C(=O)O[C@H]1[C@H](OC(C)=O)[C@@]2(CO)C(CC1(C)C)C1=CCC3[C@@]4(C)CCC(O[C@@H]5O[C@H](C(=O)O)[C@@H](O[C@@H]6O[C@H](CO)[C@@H](O)[C@H](O)[C@H]6O)[C@H](O)[C@H]5O[C@@H]5O[C@H](CO)[C@@H](O)[C@H](O)[C@H]5O)[C@](C)(CO)C4CC[C@@]3(C)[C@]1(C)C[C@H]2O` (some centres not stated) [Escin] was 0.982 (active); that for `COc1cc(C2Oc3cc([C@H]4Oc5cc(O)cc(O)c5C(=O)[C@@H]4O)ccc3OC2CO)ccc1O` (some centres not stated) [Silymarin] was 0.221. As for `COc1cc2c(cc1OC)-c1cc3ccc(OC)c(OC)c3c[n+]1CC2` [Palmatine chloride], the “inhibition of cell viability” value was 0.0401.

Turning to `COc1ccc2c(C)cc(=O)oc2c1` [7-Methoxy-4-methylcoumarin], the “inhibition of cell viability” value was -0.298.

On to `C[C@@H]1O[C@@H](O[C@@H]2[C@@H](O)[C@H](OCCc3ccc(O)c(O)c3)O[C@H](CO[C@@H]3O[C@H](CO)[C@@H](O)[C@H](O)[C@H]3O)[C@H]2OC(=O)/C=C/c2ccc(O)c(O)c2)[C@H](O)[C@H](O)[C@H]1O` [Echinacoside], for which the “inhibition of cell viability” value was 0.128. Regarding `COc1ccc(-c2cc(=O)c3c(O)c(OC)c(O)cc3o2)cc1OC` [Eupatilin], the “inhibition of cell viability” value was 0.345. Next, `Cc1cc(O)c2c(c1)C(=O)c1cccc(O)c1C2=O` [Chrysophanic Acid]: -0.28.

Turning to `O=C1c2c(O)cc(O)cc2O[C@H](c2cc(O)c(O)c(O)c2)[C@H]1O` [Dihydromyricetin], the “inhibition of cell viability” value was 0.596 (active). Next, `CC(C)[C@@H]1CC[C@@H](C)C[C@H]1O` [L-Menthol]: 0.178; `CN(C)[C@@H]1C(O)=C(C(N)=O)C(=O)[C@@]2(O)C(O)=C3C(=O)c4c(O)cccc4[C@@](C)(O)[C@H]3C[C@@H]12` [Tetracycline hydrochloride]: 0.293; `OC[C@H]1O[C@@H](Oc2ccc(O)cc2)[C@H](O)[C@@H](O)[C@@H]1O` [Arbutin]: -0.263.
